{
  "source": "PubChem BioAssay AID602477",
  "about": "(National Center for Advancing Translational Sciences (NCATS), 2012)",
  "note": "Results filed as inconclusive are left out. Active and inactive are the calls of the source. The call rests on the fitted dose curve; in most records, active means well fitted activation curve with a large enough effect; inconclusive means small, poorly fitted or top-dose-only effect; inactive means no such curve, though single readings can be large or run the other way.",
  "data": [
    {"assay": "FLuc inhibitory activity for the follow-up compounds in a cell-based assay to assess the activity of miR-21", "settings": "HeLa miR-21-FLuc reporter, luciferase luminescence, 48 h; series mostly up to 38.3 µM", "description": "NCGC Assay Overview: Firefly (Photinus pyralis) luciferase is one of the most commonly used transcriptional reporters. It is considered one of the more dynamically responsive reporters - that is, responsive to changes in reporter transcription - as it requires no post-translational modifications and is enzymatically active directly after protein synthesis (Wood, 1998). With no endogenous expression in mammalian cells and without the requirement of external excitation, it offers very little background signal, thus generally providing excellent signal to background for most assays. Previous profiling work to determine the prevalence of compounds that affect FLuc enzymatic activity (PubChem AID 411) identified that ~3% of the MLSMR library (then at ~72K) inhibited FLuc (Auld et al., 2008). […] Of the compounds identified in this profile that inhibited FLuc, 151 compounds were selected for further analysis, in an effort to better understand their mode of inhibiting FLuc. The assay described here was to determine the activity of the compounds in a cell-based firefly luciferase reporter gene assay originally designed to identify antagonists of miR-21. Compounds that inhibit miR-21 or compounds that stabilize FLuc intracellularly are identified as active compounds in the assay.\nNCGC Assay Protocol Summary: Reagents: In-house detection reagent: 300mM Tris-HCl, 300mM Trizma base, 300mM MgCl, 1% Triton-X100, 5mM DTT, 500uM Coenzyme A trilithium salt (Sigma #C3019),450uM ATP (Sigma #A7699), 1mM D-luciferin sodium salt monohydrate (Biosynth #L8240) HeLa cells stably expressing firefly luciferase (FLuc) under the control of a CMV promoter (upstream) and a miR-21 binding sequence directly downstream of the gene. These cells endogenously express miR-21. Control compounds used were two known firefly luciferase inhibitors (3-(5-(3-chlorophenyl)-1,2,4-oxadiazol-3-yl)benzoic acid and 5-(2-fluorophenyl)-3-phenyl-1,2,4-oxadiazole), and DMSO. Assay Summary: 6uL of HeLa miR-21-FLuc cells in assay buffer (DMEM, Invitrogen #21063-029; 10% FBS, HyClone #SH30071.03) were dispensed at 2000cells/well (3.3 x 10^5 cells/mL) into Greiner solid-white TC-treated 1536-well plates using a Multidrop Combi (Thermo Fisher Scientific). Plates were incubated for one hour at 37 degree Celsius, 95% humidity, 5% CO2. These assay plates were then treated with 23nL of compound or DMSO using a Kalypsys pin tool, which allows for delivery of a 12-point titration of each compound to the assay plate, with a final compound concentration ranging from approximately ~38uM to 0.2nM. Assay plates were then incubated for 48 hours. After incubation, plates were allowed to come to RT for one hour prior to delivery of 3uL of 3X luciferase detection reagent. After a 15 minute incubation to allow for cell lysis, luciferase activity was measured using a ViewLux CCD imager (PerkinElmer), with an average exposure time of 2-12 seconds.", "values": [
      {"compound": "CC(C)c1ccc(C(=O)Nc2ccc(-c3nc4ccccc4s3)c(Cl)c2)cc1", "Potency": "7.98 µM (active)"},
      {"compound": "Cc1ccc(C(=O)Nc2cccc(C(=O)O)c2)cc1S(=O)(=O)N1CCCC1", "Potency": "1 µM (active)"},
      {"compound": "COc1ccc2nc(NC(=O)c3ccco3)sc2c1", "Potency": "0.1 µM (active)"},
      {"compound": "O=C(Nc1ccccc1C(=O)O)c1cc(S(=O)(=O)Nc2ccccc2)ccc1Cl", "Potency": "inactive"},
      {"compound": "Nc1ccccc1C(=O)Nc1cccc(C(=O)O)c1", "Potency": "11.3 µM (active)"},
      {"compound": "CCOc1ccc2nc(NC(=O)Cc3cccs3)sc2c1", "Potency": "3.56 µM (active)"},
      {"compound": "COc1ccc(C(=O)Nc2ccccc2C(=O)Nc2ccccc2C(=O)O)cc1", "Potency": "8.95 µM (active)"},
      {"compound": "Cc1c(C)c2ccc(OCC(=O)Nc3ccccn3)c(C)c2oc1=O", "Potency": "0.0056 µM (active)"},
      {"compound": "O=S(=O)(c1ccc(-c2nc3ccccc3s2)cc1)N1CCCC1", "Potency": "2 µM (active)"},
      {"compound": "O=C(Nc1ccc(Cl)cc1-c1nc2ccccc2s1)c1ccco1", "Potency": "20 µM (active)"},
      {"compound": "CC(=O)Oc1ccc(C(=O)Nc2ccccc2C(=O)Nc2cccc(C(=O)O)c2)cc1", "Potency": "inactive"},
      {"compound": "Cc1cccc(C(=O)Nc2ccc(-c3nc4ccccc4s3)cc2Cl)c1", "Potency": "12.6 µM (active)"},
      {"compound": "COc1cccc(-c2nc3ccccc3s2)c1", "Potency": "0.252 µM (active)"},
      {"compound": "COc1ccc(-c2nc3ccccc3s2)cc1NC(=O)c1ccc(F)cc1", "Potency": "12.6 µM (active)"},
      {"compound": "COc1ccc2nc(NC(=O)c3ccc4ncsc4c3)sc2c1", "Potency": "2.83 µM (active)"},
      {"compound": "O=C(O)c1cccc(NC(=O)c2ccc(COc3ccc(Cl)cc3)cc2)c1", "Potency": "12.6 µM (active)"},
      {"compound": "COc1ccc(C(=O)Nc2ccccc2-c2nc3ccccc3s2)c(OC)c1", "Potency": "22.5 µM (active)"},
      {"compound": "CCOc1c(Cl)cc(C(=O)Nc2ccccc2C(=O)O)cc1Cl", "Potency": "5.04 µM (active)"},
      {"compound": "O=C(Nc1cccc(-c2nc3ccccc3s2)c1)C1=COCCO1", "Potency": "12.6 µM (active)"},
      {"compound": "COc1cccc(OC)c1C(=O)Nc1cccc(C(=O)Nc2cccc(C(=O)O)c2)c1", "Potency": "inactive"},
      {"compound": "Cc1ccc2sc(-c3ccc(NC(=O)c4cc(-n5cnnc5)ccc4Cl)cc3)nc2c1", "Potency": "1.79 µM (active)"},
      {"compound": "O=C(Nc1ccccc1C(=O)O)c1ccc(NC(=O)C2CCCCC2)cc1", "Potency": "inactive"},
      {"compound": "O=C(Nc1cccc(-c2nc3ccccc3s2)c1)c1cc(-n2cnnc2)ccc1Cl", "Potency": "4.49 µM (active)"},
      {"compound": "COc1ccc2nc(NC(=O)c3nc(S(=O)(=O)Cc4ccc(C)cc4)ncc3Cl)sc2c1", "Potency": "2.52 µM (active)"},
      {"compound": "O=C(O)c1ccc(NC(=O)c2cc(S(=O)(=O)N3CCCCC3)c(Cl)cc2Cl)cc1", "Potency": "inactive"},
      {"compound": "O=C(O)c1ccc(NC(=O)c2cccc(C(=O)Nc3ccc(C(=O)O)cc3)c2)cc1", "Potency": "inactive"},
      {"compound": "O=C(O)c1cccc(NC(=O)c2ccccc2NC(=O)c2ccccc2F)c1", "Potency": "inactive"},
      {"compound": "CN(C)c1cccc(C(=O)Nc2ccc(-c3nc4ccccc4s3)cc2)c1", "Potency": "0.503 µM (active)"},
      {"compound": "Cc1cccc(C(=O)Nc2ccccc2C(=O)Nc2ccc(C(=O)O)cc2)c1", "Potency": "15.9 µM (active)"},
      {"compound": "CN=c1scc(-c2ccccc2F)n1/N=C/c1ccc[nH]1", "Potency": "inactive"},
      {"compound": "O=C(Nc1ccccc1C(=O)O)c1ccc(NC(=O)C2CCCO2)cc1", "note": "(stereo not given)", "Potency": "inactive"},
      {"compound": "Cc1ccc2nc(-c3ccc(NC(=O)CN4CCN(C(=O)c5ccco5)CC4)cc3)sc2c1", "Potency": "4.49 µM (active)"},
      {"compound": "CCCC(=O)Nc1nc2ccc(OCC)cc2s1", "Potency": "2.83 µM (active)"},
      {"compound": "Oc1ccc(-c2nc3ccccc3s2)c(O)c1", "Potency": "11.3 µM (active)"},
      {"compound": "Nc1ccccc1-c1nc2ccccc2s1", "Potency": "3.18 µM (active)"},
      {"compound": "O=C(O)c1cccc(NC(=O)c2cccc(S(=O)(=O)N3CCc4ccccc4C3)c2)c1", "Potency": "inactive"},
      {"compound": "Cc1ccc(C(=O)Nc2ccccc2C(=O)O)cc1S(=O)(=O)N1CCCCCC1", "Potency": "2.83 µM (active)"},
      {"compound": "O=C(O)c1cccc(NC(=O)c2cccc(S(=O)(=O)N3CCc4ccccc43)c2)c1", "Potency": "inactive"},
      {"compound": "O=C(Nc1ccc(-c2nc3ccccc3s2)cc1)C1=COCCO1", "Potency": "0.01 µM (active)"},
      {"compound": "CCOc1ccc2nc(NC(=O)c3cc([N+](=O)[O-])ccc3N3CCOCC3)sc2c1", "Potency": "5.04 µM (active)"}
    ]}
  ]
}
